Measured values from PubChem BioAssay (NCI).
The panel holds about 83,000 compounds, 20% with a hit somewhere; the sample as a whole holds those more often.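 Assay: single dose, 48 h. Readout: percent growth (0 = no net growth; negative = cell death). Active: <10.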 A number with no mark means an inactive call. The source made the active and inactive calls.

Assays:
Test in all cases: NCI-60 one-dose screen, 48 h (100 = growth as untreated, 0 = no growth, -100 = all killed)
Conditions in all cases: 10 µM unless noted
[1] = test system: HCT-15 colon
[2] = test system: HT29 colon
[3] = test system: SNB-75 CNS
[4] = test system: SNB-19 CNS
[5] = test system: U251 CNS
[6] = test system: PC-3 prostate
[7] = test system: SK-MEL-5 melanoma
[8] = test system: UACC-62 melanoma
[9] = test system: LOX IMVI melanoma
[10] = test system: SK-MEL-28 melanoma

## O=C1c2ccc3c4ccc5c6c(ccc(c7ccc(c2c37)C(=O)N1CCC[P+](c1ccccc1)(c1ccccc1)c1ccccc1)c64)C(=O)N(CCC[P+](c1ccccc1)(c1ccccc1)c1ccccc1)C5=O
[1]
  growth: 67.9%
[2]
  growth: 26.4%
[3]
  growth: 131%
[4]
  growth: 42.4%
[5]
  growth: 22.3%
[6]
  growth: 56.1%
[7]
  growth: 18.5%
[8]
  growth: 54.5%
[9]
  growth: 17%
[10]
  growth: 15.2%

## N#Cc1c(-c2ccc(Cl)cc2)nc(SCC(=O)NC2=NN=C(c3ccccc3)CS2)[nH]c1=O
[1]
  growth: 72.4%
[2]
  growth: 104%
[3]
  growth: 80.5%
[4]
  growth: 85.8%
[5]
  growth: 77.3%
[6]
  growth: 78.6%
[7]
  growth: 84.2%
[8]
  growth: 75.1%
[9]
  growth: 69.5%
[10]
  growth: 76.3%

## CCOC(=O)c1cc2c(=O)oc3ccccc3c2oc1=O
[1]
  growth: 96%
[2]
  growth: 96%
[3]
  growth: 82.1%
[4]
  growth: 105%
[5]
  growth: 91.6%
[6]
  growth: 69.3%
[7]
  growth: 106%
[8]
  growth: 95.8%
[9]
  growth: 91.5%
[10]
  growth: 116%

## CCOC(=O)c1cc(C(=O)c2cc(OC)c(OC)c(OC)c2)n2ccc(-c3ccncc3)cc12
[1]
  growth: 99.4%
[2]
  growth: 91.5%
[3]
  growth: 88.8%
[4]
  growth: 94.4%
[5]
  growth: 93.2%
[6]
  growth: 75.2%
[7]
  growth: 82.8%
[8]
  growth: 98.4%
[9]
  growth: 99%
[10]
  growth: 110%

## CCN(CC)c1ccc(/C=C/C(=O)c2ccc(Nc3nc(Nc4ccccc4)nc(Nc4ccccc4)n3)cc2)cc1
[1]
  growth: 32.4%
[2]
  growth: 49.8%
[3]
  growth: 26.8%
[4]
  growth: 67.5%
[5]
  growth: 43.4%
[6]
  growth: 34.1%
[7]
  growth: 40.7%
[8]
  growth: 54.8%
[9]
  growth: 40.3%
[10]
  growth: 65.6%

## CN(C)Cc1ccc(NC(=O)c2cncc(C#Cc3cnc(N)c4ncccc34)c2)cc1F
[1]
  growth: -55.7% (active)
[2]
  growth: 3.71% (active)
[3]
  growth: 123%
[4]
  growth: 87.2%
[5]
  growth: 74.8%
[6]
  growth: 75.2%
[7]
  growth: 77.3%
[8]
  growth: 94.2%
[9]
  growth: -65% (active)
[10]
  growth: -48.2% (active)

## Cc1ccc2c(n1)C(=O)c1[nH]c3ccccc3c1C2=O
[1]
  growth: 18.8%
[2]
  growth: 26.6%
[3]
  growth: -37.8% (active)
[4]
  growth: 46.9%
[5]
  growth: 40.9%
[6]
  growth: 35.3%
[7]
  growth: -94% (active)
[8]
  growth: -64.2% (active)
[9]
  growth: 16.4%
[10]
  growth: 78.6%

## Cc1ccc(-c2nc3nc(-c4ccc(F)cc4)nc(N4CCNCC4)c3o2)cc1
[1]
  growth: -80% (active)
[2]
  growth: -78.1% (active)
[3]
  growth: -2.57% (active)
[4]
  growth: 40.5%
[5]
  growth: -30.9% (active)
[6]
  growth: 14.8%
[7]
  growth: 96.9%
[8]
  growth: 91.1%
[9]
  growth: -92% (active)
[10]
  growth: 114%

## COc1ccc(C2c3sc4c(F)cccc4c3Oc3nc[nH]c(=O)c32)cc1 (stereo not given)
[1]
  growth: 74.9%
[2]
  growth: 107%
[3]
  growth: 88.2%
[4]
  growth: 79%
[5]
  growth: 89.7%
[6]
  growth: 65.8%
[7]
  growth: 75.4%
[8]
  growth: 60.1%
[9]
  growth: 82.9%
[10]
  growth: 92.6%

## Fc1ccc2[nH]cc(-c3nonc3-c3c[nH]c4ccc(Br)cc34)c2c1
[1]
  growth: 9.29% (active)
[2]
  growth: -51.8% (active)
[3]
  growth: 33.7%
[4]
  growth: 35.8%
[5]
  growth: 13.6%
[6]
  growth: 26.7%
[7]
  growth: 49.8%
[8]
  growth: 28%
[9]
  growth: -53.9% (active)
[10]
  growth: 61.8%

## N#Cc1c(-c2ccc(Cl)cc2)nc(NN=Cc2cccc(O)c2)nc1N1CCOCC1
[1]
  growth: 44.7%
[2]
  growth: 69.8%
[3]
  growth: 46.1%
[4]
  growth: 86.9%
[5]
  growth: 61.6%
[6]
  growth: 63.8%
[7]
  growth: 76.5%
[8]
  growth: 94.1%
[9]
  growth: 61.7%
[10]
  growth: 77.1%

## CCNC(=O)c1[nH]cc(-c2ccccc2)c1-c1cc(OC)c2c(c1OC)OCO2
[1]
  growth: 103%
[2]
  growth: 112%
[3]
  growth: 91.4%
[4]
  growth: 98.6%
[5]
  growth: 103%
[6]
  growth: 93.1%
[7]
  growth: 89.8%
[8]
  growth: 92.2%
[9]
  growth: 95.1%
[10]
  growth: 108%

## OB(O)c1cccc(-c2nc3ccc4[nH]ncc4c3c3c2CCCC3)c1
[1]
  growth: 37.6%
[2]
  growth: 48.1%
[3]
  growth: -30.6% (active)
[4]
  growth: 78.4%
[5]
  growth: 56.7%
[6]
  growth: 53.9%
[7]
  growth: 68.1%
[8]
  growth: 35.5%
[9]
  growth: 35.6%
[10]
  growth: 91.9%

## O=C(O)c1[nH]c(=O)[nH]c(=O)c1[N+](=O)[O-]
[1]
  growth: 98.8%
[2]
  growth: 129%
[3]
  growth: 93.4%
[4]
  growth: 110%
[5]
  growth: 104%
[6]
  growth: 96.7%
[7]
  growth: 110%
[8]
  growth: 106%
[9]
  growth: 105%
[10]
  growth: 121%

## CCCCC[C@@H]1Cc2cc(O)c(C(=O)O)c3c2[C@H](C[C@]2(OC[C@@H](CC(=O)[C@@](C)(CC)C(=O)OC)[C@@H]2C)O3)O1
[1]
  growth: 91.6%
[2]
  growth: 116%
[3]
  growth: 96.9%
[4]
  growth: 94.3%
[5]
  growth: 103%
[6]
  growth: 106%
[7]
  growth: 108%
[8]
  growth: 88.9%
[9]
  growth: 103%
[10]
  growth: 118%

## COc1ccc(-c2csc(NC(=O)CSc3nc(-c4ccccc4)cc(=O)[nH]3)n2)cc1
[1]
  growth: 70.9%
[2]
  growth: 85.9%
[3]
  growth: 82.3%
[4]
  growth: 70.1%
[5]
  growth: 79.7%
[6]
  growth: 66.5%
[7]
  growth: -16.5% (active)
[8]
  growth: 58.7%
[9]
  growth: 66%
[10]
  growth: 90.6%

## N#Cc1cccc(-c2c(-c3ccc4ccccc4c3)oc3ccccc3c2=O)c1
[1]
  growth: 33.9%
[2]
  growth: 10.9%
[3]
  growth: 51.1%
[4]
  growth: 53.7%
[5]
  growth: 45.6%
[6]
  growth: 34.1%
[7]
  growth: 31%
[8]
  growth: 33.9%
[9]
  growth: 50.7%
[10]
  growth: 58%

## COC(C(=O)[C@@H](O)[C@@H](C)O)[C@@H]1Cc2cc3cc(O[C@H]4C[C@@H](O[C@H]5C[C@@H](O)[C@H](O)C(C)O5)[C@H](O)C(C)O4)cc(O)c3c(O)c2C(=O)[C@H]1O[C@H]1C[C@@H](O[C@H]2C[C@@H](O[C@H]3C[C@@H](OC)[C@H](O)C(C)O3)[C@@H](O)C(C)O2)[C@H](O)C(C)O1 (stereo not given in full)
[1]
  growth: 102%
[2]
  growth: 34.9%
[3]
  growth: 35.7%
[4]
  growth: 40.1%
[5]
  growth: 26.5%
[6]
  growth: 42.5%
[7]
  growth: 14.6%
[8]
  growth: 0.169% (active)
[9]
  growth: 17.8%
[10]
  growth: 30.7%

## O=C(NCCCN1CCOCC1)c1cccc(N2C(=O)/C(=C/c3ccc(F)cc3)SC2=S)c1
[1]
  growth: 99.8%
[2]
  growth: 108%
[3]
  growth: 62.5%
[4]
  growth: 92.8%
[5]
  growth: 100%
[6]
  growth: 75.3%
[7]
  growth: 97.3%
[8]
  growth: 88.4%
[9]
  growth: 87.3%
[10]
  growth: 104%

## N#Cc1c(-c2cccs2)cc(-c2cccnc2)[nH]c1=O
[1]
  growth: 102%
[2]
  growth: 111%
[3]
  growth: 102%
[4]
  growth: 98.1%
[5]
  growth: 96.9%
[6]
  growth: 101%
[7]
  growth: 102%
[8]
  growth: 95.5%
[9]
  growth: 97.5%
[10]
  growth: 104%

## O=[N+]([O-])c1ccc(-c2nc(N3CCOCC3)c3c4c(sc3n2)CCCC4)cc1
[1]
  growth: 97.8%
[2]
  growth: 94.8%
[3]
  growth: 76.6%
[4]
  growth: 115%
[5]
  growth: 102%
[6]
  growth: 101%
[7]
  growth: 94.1%
[8]
  growth: 85.1%
[9]
  growth: 86%
[10]
  growth: 111%

## Nc1c(C(=O)Nc2ccncc2)sc2nc3c(cc12)CCCCCC3
[1]
  growth: 63.5%
[2]
  growth: 41.9%
[3]
  growth: 84.2%
[4]
  growth: 84.1%
[5]
  growth: 76.2%
[6]
  growth: 90.3%
[7]
  growth: 56.8%
[8]
  growth: 89.6%
[9]
  growth: 84.8%
[10]
  growth: 88.6%

## COc1ccc2[nH]cc(-c3nc(-c4c[nH]c5ccncc45)cs3)c2c1
[1]
  growth: -10.2% (active)
[2]
  growth: -15.7% (active)
[3]
  growth: 76.1%
[4]
  growth: 47.1%
[5]
  growth: -49.4% (active)
[6]
  growth: 42.4%
[7]
  growth: 43.3%
[8]
  growth: 84.2%
[9]
  growth: -87.4% (active)
[10]
  growth: -88.5% (active)

## O=C1c2cc(Cl)ccc2S(=O)(=O)c2c(NCCCNCCO)nc3ccccc3c21
[1]
  growth: -65.4% (active)
[2]
  growth: -78.8% (active)
[3]
  growth: 32.6%
[4]
  growth: 56.4%
[5]
  growth: -15.8% (active)
[6]
  growth: -14.2% (active)
[7]
  growth: 11.3%
[8]
  growth: 2.05% (active)
[9]
  growth: -76.8% (active)
[10]
  growth: 6.11% (active)

## CC1=Nc2cnc(Nc3ccc(OCCN4CCCCC4)cc3)nc2Nc2ccccc21
[1]
  growth: 27.8%
[2]
  growth: 50.6%
[3]
  growth: 9.67% (active)
[4]
  growth: 87.8%
[5]
  growth: 76.6%
[6]
  growth: 48.7%
[7]
  growth: 69.2%
[8]
  growth: 85.7%
[9]
  growth: 47.6%
[10]
  growth: 99.3%

## Cc1c(-c2nc3ccc(F)cc3c(=O)[nH]2)c2ccccc2n1C
[1]
  growth: 22.9%
[2]
  growth: 10.7%
[3]
  growth: -7.98% (active)
[4]
  growth: 29.2%
[5]
  growth: 27.6%
[6]
  growth: 47.1%
[7]
  growth: 36.2%
[8]
  growth: 19.6%
[9]
  growth: 34.5%
[10]
  growth: 52%
